The whole screen tested about 340,000 compounds, of which about 280 (0.082%) were called active. Shown is part of a subset that was picked to be rich in actives. Values without a mark were called inactive. No stated cut-off is given here; in the data, active means inhibition mostly above about 23% (no sharp cut-off); inactive means mostly below about 18%.

This assay deals with 5-hydroxytryptamine receptor 5A (Homo sapiens) (UniProt P47898). The assay is described as follows: HTR5A inverse agonists in luminescence cell assay, primary screen, counter-screen for OPRM1-OPRD1 heterodimer inverse agonist project, full-deck HTS (AID 504634).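 Further: 0% = cells with DMSO and 100% = no-cell wells with DMSO.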 The following applies: HTR5A cell line, inverse agonism, at 9.3 µM, active compounds read high.
Chain of 5-hydroxytryptamine receptor 5A (Homo sapiens) (P47898 whole entry, looked up): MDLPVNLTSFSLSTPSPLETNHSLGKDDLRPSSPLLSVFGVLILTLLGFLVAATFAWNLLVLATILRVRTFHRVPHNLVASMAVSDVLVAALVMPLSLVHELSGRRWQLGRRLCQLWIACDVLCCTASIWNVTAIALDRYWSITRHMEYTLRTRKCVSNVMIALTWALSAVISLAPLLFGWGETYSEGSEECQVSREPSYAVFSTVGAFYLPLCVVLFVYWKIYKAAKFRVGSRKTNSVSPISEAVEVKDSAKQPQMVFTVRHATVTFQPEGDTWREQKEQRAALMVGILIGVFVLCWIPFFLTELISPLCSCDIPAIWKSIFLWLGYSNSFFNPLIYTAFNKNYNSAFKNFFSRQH
Take `CC(=O)OC1C2(CC3N4C(=O)C5(CO)SSC4(CC31O)C(=O)N5C)OC(C)C(C)(C)C2=O` (stereo not given): the inhibition (in general, the relative decrease from the control value, in per cent) was 97.6% (active).

`COC1C(O)C(C)OC(OC2CCC3(C=O)C(CCC4C3CCC3(C)C(C5=CC(=O)OC5)CCC43O)C2)C1O` (stereo not given): the inhibition is -11%.

Regarding `c1ccc(C2NCc3ccccc3-n3cccc32)cc1` (stereo not given), the inhibition was -5.59%.

Regarding `COC(=O)C1=C(c2cc3ccccc3s2)C[C@@H]2CC[C@H]1N2C(=O)NC(C)C`, the inhibition is 5.09%.

Take `C[C@]12CCC3C(CC[C@H]4[C@H](O)[C@H](O)CC[C@]34C)C1CC[C@@H]2O` (stereo not given in full): the inhibition is -10.8%.
